According to PubChem BioAssay (NCI):
The panel holds about 79,000 compounds, 15% with a hit somewhere; the sample as a whole holds those more often. Activity calls are given as the source filed them. No stated cut-off is given here; in the data, active means growth inhibition above about 70%; inactive means the rest.

Assays:
[1] = NCI Yeast Anticancer Drug Screen. Data for the rad50 strain (AID 155);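 further: 0% = growth of vehicle-only cultures of the same strain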; details: S. cerevisiae rad50 strain growth inhibition; at 50.0 µM; stronger effect = higher value
Method in brief: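 DNA repair mutant yeast, compound exposure, growth read-out; inhibition is taken relative to vehicle.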

[2] = NCI Yeast Anticancer Drug Screen. Data for the mec2-1 strain (AID 157); details: S. cerevisiae mec2-1 strain, at 50.0 µM, stronger effect = higher value
Method in brief: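 Yeast mec2-1 mutant treated with compound. Readout: growth inhibition vs vehicle controls.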

[3] = NCI Yeast Anticancer Drug Screen. Data for the sgs1 mgt1 strain (AID 161);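 further: 0% = growth of cultures given vehicle only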; details: S. cerevisiae sgs1 mgt1 strain, at 50.0 µM, stronger effect = higher value
Method in brief: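 Genetically altered yeast, compound exposure, growth inhibition relative to vehicle.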

[4] = NCI Yeast Anticancer Drug Screen. Data for the cln2 rad14 strain (AID 165);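 further: 0% = growth equal to vehicle treated cultures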; details: S. cerevisiae cln2 rad14 strain, at 50.0 µM, stronger effect = higher value
Method in brief: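 cln2 rad14 yeast strain; compound exposure; growth inhibition read vs vehicle controls.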

[5] = NCI Yeast Anticancer Drug Screen. Data for the bub3 strain (AID 167); details: S. cerevisiae bub3 mutant strain, at 50.0 µM, stronger effect = higher value
Method in brief: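 In this screen, a yeast mutant lacking normal mitotic checkpoint function is challenged with compound. Relative growth versus vehicle gives the inhibition value.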

[6] = NCI Yeast Anticancer Drug Screen. Data for the mlh1 rad18 strain (AID 175); details: S. cerevisiae mlh1 rad18 strain growth inhibition; at 50.0 µM; stronger effect = higher value
Method in brief: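 Yeast w/ defined DNA-repair lesions; compound exposure; growth vs vehicle controls → % inhibition.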

Measured: growth inhibition

O=S(=O)(O)C(O)Cc1cccc2ccccc12 (stereo unspecified)
inactive: [1] 2.2% | [2] -8.25% | [3] 1.3% | [4] -40.2% | [5] -17.8% | [6] -0.3%

CCCCC(=O)Nc1ccc(Cl)cc1
inactive: [1] 18.2% | [2] 7.8% | [3] 6.5% | [4] 8.2% | [5] -19.9% | [6] 11.7%

COC(=O)CC1(O)C=CCCC1c1ccccc1 (stereo unspecified)
inactive: [1] -23.2% | [2] -7.6% | [3] 2.35% | [4] 0.3% | [5] -7.5% | [6] -35%

Cc1cc(NC(=O)C(=O)CC(=O)c2cccnc2)no1
inactive: [1] -59% | [2] -1.8% | [3] -8.2% | [4] -52.1% | [5] -6.2% | [6] -4.15%

CCCCCCCCCCCCOP(=O)(O)OP(=O)(O)OCC1OC(n2ccc(N)nc2=O)CC1O (stereo unspecified)
inactive: [1] 27.9% | [2] 21.5% | [3] 27.6% | [4] 17.1% | [5] 22.1% | [6] 18.2%

O=C(C(=O)c1cccc(C(=O)C(=O)c2ccccc2)c1)c1ccccc1
inactive: [1] 5.45% | [2] -10.6% | [3] -15.2% | [4] 17.3% | [5] -29% | [6] 9.5%

C[N+]1(C)CCC[N+](C)(C)CC1
inactive: [1] -15.9% | [2] -7.75% | [3] 3.9% | [4] 16.2% | [5] 20.9% | [6] 6.4%

O=C(c1ccco1)N(C(=S)N1CCN(c2ccccc2)CC1)C1CCCCC1
inactive: [1] 16.4% | [2] 25.4% | [3] 26.4% | [4] 36% | [5] 24.4% | [6] 19.1%

CC(=O)CC(SCCSCCSC(CC(C)=O)c1ccccc1)c1ccccc1 (stereo unspecified)
inactive: [1] 6.9% | [2] -3.65% | [3] 5.05% | [4] 17.1% | [5] 3.95% | [6] 14.7%

O=[N+]([O-])c1cc2c3c(cccc3c1O)CC2
inactive: [1] -18.1% | [2] -8.9% | [3] -4% | [4] -9.85% | [5] 4.45% | [6] 24%

O=C(CO)c1ccc([N+](=O)[O-])cc1
inactive: [1] 16.8% | [2] 34.3% | [3] 1.85% | [4] 7.5% | [5] 13.4% | [6] 40.4%

COc1ccc(C(=O)/C=C/c2cc(C(C)(C)C)c(O)c(C(C)(C)C)c2)cc1
inactive: [1] 17.4% | [2] -1.2% | [3] 14.6% | [4] 25.4% | [5] 7.8% | [6] 18.2%

Cn1nc(-c2cccc(-c3nn(C)c(=NCCO)s3)n2)sc1=NCCO
inactive: [1] -29.8% | [2] -25.4% | [3] -51% | [4] -6.7% | [5] -28.1% | [6] -40.6%

O=C(c1ccccc1)c1ccc2[nH]ccc(=O)c2c1
inactive: [1] -4.7% | [2] 0.5% | [3] -3.7% | [4] -31.1% | [5] -7.85% | [6] 4.3%

Nc1nc2c(nnn2C2OC(CO)C(O)C2O)c(=O)[nH]1 (stereo unspecified)
inactive: [1] -4.6% | [2] 5.65% | [3] -5.3% | [4] -37.5% | [5] -16.8% | [6] 9.45%

CCC(=O)Nc1ccccc1-c1ccccc1
inactive: [1] 25.6% | [2] 19% | [3] 16.9% | [4] 7.6% | [5] -1.8% | [6] 2.5%

O=[N+]([O-])c1ccc(OCCCCCBr)c(Cl)c1
inactive: [1] -1.95% | [2] 47.1% | [4] -26.7% | [5] 66.2% | [6] 54.7%
active: [3] 70.3%

N=c1c2ccccc2c2ccccc2n1O
inactive: [1] 2.15% | [2] -5.05% | [3] -19.1% | [4] -11.4% | [5] -5.75% | [6] -19.4%

CCN(CC)CCN(C)C(O)(C(=O)c1ccccc1)C1CCCC1 (stereo unspecified)
inactive: [1] 8.9% | [2] 15.2% | [3] 2.3% | [4] -4.35% | [5] 0.45% | [6] 32%

O=C(Cn1c2c(c3ccccc31)CCCC2)NC1CCCCC1
inactive: [1] 2.6% | [2] -28.4% | [3] 21.9% | [4] 30.3% | [5] 1.25% | [6] 9.7%

COC(=O)[C@]1(C)OP(OC)(OC)(OC)O[C@]1(C)C(=O)OC
inactive: [1] -3.4% | [2] -10.2% | [3] 3.25% | [4] -40.5% | [5] -2.15% | [6] -1.6%
